What all share (test): NCI-60 one-dose screen, 48 h (100 = growth as untreated, 0 = no growth, -100 = all killed)
What all share (settings): 10 µM unless noted

For assay [1], the system named is NCI-H23 lung.
The test system of assay [2] is NCI-H226 lung.
In assay [3] the test system is NCI-H322M lung.
The test system of assay [4] is HOP-62 NSCLC.
The test system of assay [5] is NCI-H460 lung.
The test system of assay [6] is HOP-92 NSCLC.
The test system of assay [7] is NCI-H522 lung.
Assay [8] relates to A549/ATCC NSCLC.
The test system of assay [9] is 786-0 renal.
Assay [10] has as its system COLO 205 colon.
In assay [11] the test system is DU-145 prostate.
Assay [12] has as its system K-562 leukemia.
The test system of assay [13] is MALME-3M melanoma.
Assay [14] has as its system MDA-MB-231 breast.
The test system of assay [15] is RXF 393 renal.
The test system of assay [16] is SF-268 CNS.
The subject of assay [17] is SF-295 CNS.
For assay [18], the system named is SF-539 CNS.
The test system of assay [19] is UACC-257 melanoma.
The subject of assay [20] is M14 melanoma.

Molecules are shown by their SMILES. This is part of a sample that, as a whole, favours compounds with a hit. Of some 83,000 tested, about 20% had one in any assay.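 96-well plates, one dose, 48 hours. Percent growth reported; active if below 10.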 A number with no mark means an inactive call. Active and inactive are the calls of the source.

As to `CC1(C)CC(=O)C2=C(C1)OC1=C(C(=O)CC(C)(C)C1)C2c1ccc(OCc2cn(-c3ccc(F)cc3F)nn2)cc1`, the growth is 102% in assay [1]; 88.9% in assay [2]; 105% in assay [3]; 116% in [4]; 100% in assay [5]; 107% in assay [6]. The growth in [7] is 77%; in [8], 84.3%; in assay [9], 120%; in [10], 101%; in assay [11], 92.2%; in assay [12], 73.8%. Besides, the growth in [13] is 89.6%; in assay [14], 91.8%; in [15], 107%; in assay [16] it was 84.9%; in [17], 95.5%; in assay [18], 99.8%. The growth in [19] is 83.3%; in [20], 87.3%.

For `Nc1nc(-c2cc3c(cc2Cl)NC(=O)/C3=C/c2ccccc2)cs1`, the growth in assay [1] is 56.5%; in assay [2], 71.8%; in assay [3] it was 70.1%; in [4], 78.6%; in assay [5], 56.8%; in assay [6], 81.2%. Besides, the growth was 27.5% in assay [7]; 61.5% in assay [8]; 83.9% in assay [9]; 81.3% in assay [10]; 51.6% in [11]; 3.89% (active) in assay [12]. Moreover, the growth in [13] was 97.1%; in assay [14], 37.3%; in [15], 63.3%; in [16] it was 52.1%; in assay [17] it was 70%; in assay [18], 81.5%. Moreover, the growth in assay [19] is 80.1%; in assay [20], 60.6%.

`CCN(CC)CCNC(=O)c1c(C)[nH]c(/C=C2\C(=O)Nc3cc(NC(=O)NC(=O)c4ccc(OC)cc4F)ccc32)c1C`: the growth in assay [1] was 103%; in assay [2], 108%; in assay [3], 105%; in assay [4], 109%; in assay [5], 83.7%; in assay [6], 94.9%. Besides, the growth in [7] was 104%; in assay [8], 85.3%; in [9], -55.6% (active); in assay [10] it was 94.7%; in [11], 97.3%; in assay [12], 10.9%. Further, the growth is 108% in [13]; 77.8% in assay [14]; 66.4% in assay [15]; 102% in [16]; 117% in assay [17]; 94.7% in assay [18]. Further, the growth in [19] was 111%; in assay [20], 105%.

In the case of `COc1cc(NC(C)CCCN2C(=O)c3ccccc3C2=O)c2nccc(C)c2c1OC` (stereo not given), the growth is 90.1% in assay [1]; 94.1% in assay [2]; 102% in assay [3]; 103% in assay [4]; 108% in assay [5]; 60.1% in assay [6]. Also, the growth in assay [7] is 75.2%; in assay [8], 93.9%; in assay [9] it was 94.2%; in assay [10], 131%; in assay [11] it was 124%; in assay [12], 60.9%. Further, the growth in [13] was 81.2%; in [14], 84.7%; in [15] it was 106%; in [16], 104%; in [17], 119%; in assay [18], 119%. For the same compound, the values for the growth in [19] and in assay [20] were 106% and 135%, respectively.

For `CNCCCOc1c(Br)cc(CCNC(=O)/C(Cc2cc(Br)c(OC)c(Br)c2)=N/O)cc1Br`, the growth in [1] is -20.9% (active); in [2] it was 75.1%; in assay [3], 21%; in assay [4], -7.84% (active); in assay [5] it was -44.7% (active); in [6], -6.24% (active). Besides, the growth in [7] is -64% (active); in [8] it was -16.7% (active); in assay [9], -80.8% (active); in assay [10], -72% (active); in assay [11], -5.03% (active); in assay [12], -51.2% (active). For the same compound, the growth in assay [13] was -78% (active); in assay [14], -69.8% (active); in [15], -5.85% (active); in assay [16], 4.43% (active); in assay [17] it was -65.5% (active); in assay [18] it was -73.9% (active). Besides, the growth in assay [19] is -45.3% (active); in assay [20], -76.7% (active).

Turning to `O=C1/C(=C/c2cccc3cnccc23)Cc2cc(F)ccc21`, the growth in assay [1] was 87.7%; in assay [2], 73.8%; in [3], 93.9%; in assay [4], 65.1%; in assay [5] it was 95.9%; in assay [6], 75.3%. Besides, the growth was 78.4% in assay [7]; 98.7% in assay [8]; 97.4% in assay [9]; 81.8% in [10]; 104% in [11]; 96.1% in assay [12]. Besides, the growth is 97.9% in assay [13]; 93.4% in [14]; 112% in assay [15]; 98.8% in [16]; 88.4% in assay [17]; 94.1% in [18]. In addition, the growth was 113% in [19] and 87.7% in assay [20].

Take `Cc1ncc(CO)c(C(=O)O)c1O`: the growth in [1] is 98.6%; in [2] it was 102%; in assay [3], 80.9%; in assay [4] it was 104%; in assay [5] it was 105%; in [6], 106%. The growth in [7] was 79.8%; in assay [8], 110%; in assay [9], 97.5%; in assay [10] it was 112%; in assay [11], 102%; in assay [12] it was 93%. Also, the growth was 95.9% in [13]; 103% in [14]; 106% in assay [15]; 94.4% in [16]; 100% in assay [17]; 96.6% in assay [18]. Further, the growth is 107% in assay [19] and 93.7% in assay [20].

Regarding `O=[N+]([O-])c1ccccc1NC1c2ccccc2Oc2ccccc21`, the growth was 79.1% in [1]; 78% in assay [2]; 74.6% in [3]; 70% in assay [4]; 15.1% in assay [5]; 48.4% in assay [6]. The growth is 26.3% in [7]; 44.9% in [8]; 94.5% in [9]; 69.3% in assay [10]; 58.3% in assay [11]; 11.2% in assay [12]. Moreover, the growth in assay [13] was 48.4%; in [14], 71.7%; in assay [15], 81.1%; in assay [16], 41.2%; in assay [17] it was 23.6%; in assay [18] it was 58.2%. Further, the growth in assay [19] is 74.2%; in assay [20], 36.6%.

The values above are taken from PubChem BioAssay (NCI).
